Laboratory results as given in the supplement of paper PMC6522484.
± gives the standard deviation of the averaged measurements.

How the values were obtained:
DLD1 [1] = test: cell viability (CellTiter-Glo) relative to plate median (fraction of plate median); higher = more viable cells; settings: 10 µM, treatment time 24 h
Procedure, shortened: (§1)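 Each value averages two independent replicates in which the well signal was normalised to the plate median (webcellHTS2, additive, without log transformation). The signal was firefly luciferase or CellTiterGlo luminescence, read on parallel plates with a Tecan F500. The cells were colorectal cancer lines with stable lentiviral TCF/Wnt firefly luciferase reporters in 384-well plates, dosed 24 h after seeding with kinase inhibitor library compounds at a final 10 µM for 24 h.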

HCT116 [2] = test: as above; settings: 10 µM; treatment time 24 h; reporter: TCF4/Wnt
Procedure, shortened: as §1

SW480 [3] = test: as above; settings: 10 µM; treatment time 24 h; reporter: 7TFP
Procedure, shortened: as §1

DLD1 [4] = test: TCF/Wnt firefly luciferase reporter signal relative to plate median (fraction of plate median); higher = higher Wnt reporter signal; settings: 10 µM, treatment time 24 h
Procedure, shortened: as §1

HCT116 [5] = test: as above; settings: 10 µM; treatment time 24 h; reporter: TCF4/Wnt
Procedure, shortened: as §1

SW480 [6] = test: as above; settings: 10 µM; treatment time 24 h; reporter: 7TFP
Procedure, shortened: as §1

Question: Which results are given for O=C(O)c1ccc(Nc2ncc3c(n2)-c2ccc(Cl)cc2C(c2c(F)cccc2F)=NC3)cc1?
Answer: cell viability (DLD1 [1]; reporter: 7TFP): 1.06 ± 0.028; cell viability (DLD1 [1]; reporter: TCF4/Wnt): 0.993 ± 0.067; cell viability (HCT116 [2]): 0.982 ± 0.0042; cell viability (SW480 [3]): 1.01 ± 0.055; TCF/Wnt firefly luciferase reporter signal (DLD1 [4]; reporter: 7TFP): 1.1 ± 0.19; TCF/Wnt firefly luciferase reporter signal (DLD1 [4]; reporter: TCF4/Wnt): 1.11 ± 0.042; TCF/Wnt firefly luciferase reporter signal (HCT116 [5]): 1.375 ± 0.0071; TCF/Wnt firefly luciferase reporter signal (SW480 [6]): 0.9575 ± 0.00071

Question: COc1cc2ncnc(Nc3cccc(Cl)c3)c2cc1OC [AG-1478 (Tyrphostin AG-1478)] was tested. Which cell viability (DLD1 [1]; reporter: 7TFP) did it give?
Answer: The cell viability was 0.949 ± 0.059.

Question: What about the cell viability (DLD1 [1]; reporter: TCF4/Wnt) of the same compound?
Answer: Its cell viability is 1 ± 0.053.

Question: What about the cell viability (HCT116 [2]) of the same compound?
Answer: The cell viability was 1.12 ± 0.014.

Question: And the cell viability (SW480 [3])?
Answer: Its cell viability is 0.9395 ± 0.005.

Question: What about the “TCF/Wnt firefly luciferase reporter signal” value (DLD1 [4]; reporter: 7TFP) of the same compound?
Answer: Its value is 0.847 ± 0.03.

Question: What about the “TCF/Wnt firefly luciferase reporter signal” value (DLD1 [4]; reporter: TCF4/Wnt) of the same compound?
Answer: Its value is 0.75 ± 0.1.

Question: And the “TCF/Wnt firefly luciferase reporter signal” value (HCT116 [5])?
Answer: Its value is 1.015 ± 0.0071.

Question: And the “TCF/Wnt firefly luciferase reporter signal” value (SW480 [6])?
Answer: Its value is 0.962 ± 0.054.

Question: For COc1cccc2cc(-c3nc([C@H]4CC[C@H](C(=O)O)CC4)n4ncnc(N)c34)[nH]c12, which cell viability (DLD1 [1]; reporter: 7TFP) is on record?
Answer: Its cell viability is 1.03 ± 0.093.

Question: What about the cell viability (DLD1 [1]; reporter: TCF4/Wnt) of the same compound?
Answer: The cell viability was 1.02 ± 0.056.

Question: And the cell viability (HCT116 [2])?
Answer: The cell viability was 0.816 ± 0.0042.

Question: What about the cell viability (SW480 [3]) of the same compound?
Answer: The cell viability was 1.19 ± 0.11.

Question: And the “TCF/Wnt firefly luciferase reporter signal” value (DLD1 [4]; reporter: 7TFP)?
Answer: Its value is 0.442 ± 0.061.

Question: And the “TCF/Wnt firefly luciferase reporter signal” value (DLD1 [4]; reporter: TCF4/Wnt)?
Answer: Its value is 0.449 ± 0.098.

Question: And the “TCF/Wnt firefly luciferase reporter signal” value (HCT116 [5])?
Answer: Its value is 0.6105 ± 0.00071.

Question: And the “TCF/Wnt firefly luciferase reporter signal” value (SW480 [6])?
Answer: Its value is 0.83 ± 0.069.

Question: For O=C1NC(=O)[C@@H](c2cn3c4c(cccc24)CCC3)[C@@H]1c1c[nH]c2ccccc12 [ARQ 197 (Tivantinib)], which cell viability (DLD1 [1]; reporter: 7TFP) is on record?
Answer: The cell viability was 0.995 ± 0.18.

Question: What about the cell viability (DLD1 [1]; reporter: TCF4/Wnt) of the same compound?
Answer: The cell viability was 1.01 ± 0.017.

Question: What about the cell viability (HCT116 [2]) of the same compound?
Answer: Its cell viability is 0.593 ± 0.15.

Question: And the cell viability (SW480 [3])?
Answer: Its cell viability is 1.07 ± 0.014.

Question: And the “TCF/Wnt firefly luciferase reporter signal” value (DLD1 [4]; reporter: 7TFP)?
Answer: Its value is 0.632 ± 0.25.

Question: And the “TCF/Wnt firefly luciferase reporter signal” value (DLD1 [4]; reporter: TCF4/Wnt)?
Answer: Its value is 0.788 ± 0.31.

Question: What about the “TCF/Wnt firefly luciferase reporter signal” value (HCT116 [5]) of the same compound?
Answer: Its value is 0.241 ± 0.028.

Question: And the “TCF/Wnt firefly luciferase reporter signal” value (SW480 [6])?
Answer: Its value is 0.701 ± 0.043.

Question: With Cc1cc(Nc2nc(N[C@@H](C)c3ccc(F)cc3)c(C#N)cc2F)n[nH]1 as the compound, how does the cell viability (DLD1 [1]; reporter: 7TFP) read?
Answer: Its cell viability is 0.875 ± 0.17.

Question: And the cell viability (DLD1 [1]; reporter: TCF4/Wnt)?
Answer: The cell viability was 0.843 ± 0.062.

Question: What about the cell viability (HCT116 [2]) of the same compound?
Answer: Its cell viability is 0.831 ± 0.015.

Question: What about the cell viability (SW480 [3]) of the same compound?
Answer: The cell viability was 1.02 ± 0.035.

Question: What about the “TCF/Wnt firefly luciferase reporter signal” value (DLD1 [4]; reporter: 7TFP) of the same compound?
Answer: Its value is 1.14 ± 0.23.

Question: What about the “TCF/Wnt firefly luciferase reporter signal” value (DLD1 [4]; reporter: TCF4/Wnt) of the same compound?
Answer: The value was 1.15 ± 0.25.

Question: What about the “TCF/Wnt firefly luciferase reporter signal” value (HCT116 [5]) of the same compound?
Answer: The value was 1.22 ± 1.1.

Question: What about the “TCF/Wnt firefly luciferase reporter signal” value (SW480 [6]) of the same compound?
Answer: Its value is 0.804 ± 0.38.

Question: How did the cell viability (DLD1 [1]; reporter: 7TFP) turn out when O=C(O)[C@]1(Cc2cccc(Nc3nccs3)n2)CC[C@@H](Oc2cccc(Cl)c2F)CC1 was run?
Answer: Its cell viability is 1.08 ± 0.092.

Question: What about the cell viability (DLD1 [1]; reporter: TCF4/Wnt) of the same compound?
Answer: The cell viability was 1.02 ± 0.014.

Question: What about the cell viability (HCT116 [2]) of the same compound?
Answer: The cell viability was 0.959 ± 0.057.

Question: And the cell viability (SW480 [3])?
Answer: Its cell viability is 1.14 ± 0.014.

Question: And the “TCF/Wnt firefly luciferase reporter signal” value (DLD1 [4]; reporter: 7TFP)?
Answer: The value was 0.824 ± 0.061.

Question: What about the “TCF/Wnt firefly luciferase reporter signal” value (DLD1 [4]; reporter: TCF4/Wnt) of the same compound?
Answer: Its value is 0.857 ± 0.2.

Question: What about the “TCF/Wnt firefly luciferase reporter signal” value (HCT116 [5]) of the same compound?
Answer: The value was 0.568 ± 0.44.

Question: And the “TCF/Wnt firefly luciferase reporter signal” value (SW480 [6])?
Answer: The value was 0.742 ± 0.0071.

Question: Which results are given for CO[C@H]1C[C@@H]2CC[C@@H](C)[C@@](O)(O2)C(=O)C(=O)N2CCCC[C@H]2C(=O)O[C@H]([C@H](C)C[C@@H]2CC[C@@H](OCCO)[C@H](OC)C2)CC(=O)[C@H](C)/C=C(\C)[C@@H](O)[C@@H](OC)C(=O)[C@H](C)C[C@H](C)/C=C/C=C/C=C/1C [Everolimus (RAD001)]?
Answer: cell viability (DLD1 [1]; reporter: 7TFP): 1.04 ± 0.11; cell viability (DLD1 [1]; reporter: TCF4/Wnt): 1.02 ± 0.028; cell viability (HCT116 [2]): 0.974 ± 0.094; cell viability (SW480 [3]): 1.26 ± 0.028; TCF/Wnt firefly luciferase reporter signal (DLD1 [4]; reporter: 7TFP): 0.893 ± 0.091; TCF/Wnt firefly luciferase reporter signal (DLD1 [4]; reporter: TCF4/Wnt): 1.05 ± 0.14; TCF/Wnt firefly luciferase reporter signal (HCT116 [5]): 0.951 ± 0.15; TCF/Wnt firefly luciferase reporter signal (SW480 [6]): 1.42 ± 0.057

Question: Cc1cc(C(C)Nc2ccccc2)c2nc(N3CCOCC3)cc(=O)n2c1 (stereo not given) was tested. Which cell viability (DLD1 [1]; reporter: 7TFP) did it give?
Answer: Its cell viability is 0.997 ± 0.13.

Question: What about the cell viability (DLD1 [1]; reporter: TCF4/Wnt) of the same compound?
Answer: Its cell viability is 0.909 ± 0.04.

Question: What about the cell viability (HCT116 [2]) of the same compound?
Answer: Its cell viability is 1.115 ± 0.0071.

Question: What about the cell viability (SW480 [3]) of the same compound?
Answer: The cell viability was 0.909 ± 0.071.

Question: And the “TCF/Wnt firefly luciferase reporter signal” value (DLD1 [4]; reporter: 7TFP)?
Answer: Its value is 1.15 ± 0.11.

Question: And the “TCF/Wnt firefly luciferase reporter signal” value (DLD1 [4]; reporter: TCF4/Wnt)?
Answer: Its value is 1.21 ± 0.05.

Question: What about the “TCF/Wnt firefly luciferase reporter signal” value (HCT116 [5]) of the same compound?
Answer: Its value is 1.15 ± 0.092.

Question: What about the “TCF/Wnt firefly luciferase reporter signal” value (SW480 [6]) of the same compound?
Answer: The value was 0.679 ± 0.3.

Question: Which results are given for CCc1cccc(CC)c1NC(=O)N1Cc2[nH]nc(NC(=O)c3ccc(N4CCN(C)CC4)cc3)c2C1?
Answer: cell viability (DLD1 [1]; reporter: 7TFP): 1.05 ± 0.2; cell viability (DLD1 [1]; reporter: TCF4/Wnt): 1.055 ± 0.0071; cell viability (HCT116 [2]): 0.954 ± 0.093; cell viability (SW480 [3]): 1.1 ± 0.078; TCF/Wnt firefly luciferase reporter signal (DLD1 [4]; reporter: 7TFP): 1.26 ± 0.014; TCF/Wnt firefly luciferase reporter signal (DLD1 [4]; reporter: TCF4/Wnt): 1.09 ± 0.057; TCF/Wnt firefly luciferase reporter signal (HCT116 [5]): 0.996 ± 0.19; TCF/Wnt firefly luciferase reporter signal (SW480 [6]): 0.794 ± 0.039

Question: What does the source list for CC(C)n1nc(-c2cc3cc(O)ccc3[nH]2)c2c(N)ncnc21?
Answer: cell viability (DLD1 [1]; reporter: 7TFP): 0.86 ± 0.18; cell viability (DLD1 [1]; reporter: TCF4/Wnt): 0.984 ± 0.037; cell viability (HCT116 [2]): 0.698 ± 0.067; cell viability (SW480 [3]): 1.15 ± 0.085; TCF/Wnt firefly luciferase reporter signal (DLD1 [4]; reporter: 7TFP): 0.557 ± 0.016; TCF/Wnt firefly luciferase reporter signal (DLD1 [4]; reporter: TCF4/Wnt): 0.752 ± 0.0057; TCF/Wnt firefly luciferase reporter signal (HCT116 [5]): 0.547 ± 0.061; TCF/Wnt firefly luciferase reporter signal (SW480 [6]): 0.636 ± 0.26
